Source: PubChem (National Center for Advancing Translational Sciences (NCATS))
KB-3-1 cytotox = kills parental KB-3-1 adenocarcinoma cells | Potency, µM (series often up to 46.1 µM), most hits filed as cytotoxic | KB-3-1 viability, CellTiter-Glo ATP luminescence, 72 h | 400,000 tested, 1.4% active; note: % is set by controls: 0 for no effect and ±100 for the full control effect; nearly all actives have a fitted effect of over 60% in size
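Screening of KB-3-1 cells (DMEM, 10% FBS, phenol-red free) ran from lowest to highest compound concentration; after 72 h at 37 °C viability was read luminescently and curves fitted.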
HepG2 tox = kills HepG2 cells in TGF-b inhibitor counter-screen; HepG2 CAGA-GFP viability, ATP luminescence, 18 h; Potency, µM (doses to about 46.1 µM), inactives show at the top dose activity change, negative = cytotoxicity, usual class: cytotoxic; 410,000 tested, 0.76% active
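CellTiter-Glo luminescence gave cytotoxicity after 18 hours at 37 degrees C. The cells were HepG2 CAGA-GFP in 1% FBS DMEM, stimulated with 500 pg/mL TGF-beta after compound addition. %Activity was normalised to no-cell wells (complete cell-killing) and DMSO (no toxicity), and curves were fitted and classified.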
HT1080-NT tox = kills 2HG-producing HT-1080-NT fibrosarcoma cells | 360,000 tested, 1.6% active | HT-1080-NT fibrosarcoma viability, CellTiter-Glo ATP luminescence, 48 h | Potency, µM (doses to about 46.1 µM), for inactives: top-dose activity, negative = less viability, most hits filed as cytotoxic | AID 686970;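 note: NT is the 2HG producing partner of a matched IDH1 knockdown line; 0% = DMSO-treated cells and -100% = media-only wells without cells; nearly all actives have a fitted effect of over 55% in size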
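Viability of the 2HG-overproducing fibrosarcoma line after 48 hours of compound exposure at 37 degrees C was determined by luminescence with CellTiter-Glo, and concentration-effect curves were then fitted and categorized.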
TGFb inhibitor = inhibitors of TGF-b signaling; HepG2 CAGA-GFP TGF-b/SMAD3 reporter, GFP fluorescence, 18 h; TGF-beta stimulated, 500 pg/mL final; Potency, µM (series often up to 46.1 µM), for inactives: at the highest dose activity, negative = inhibition, usual class: inhibitors; 410,000 tested, 1.2% active; note: % is set by controls: 0 for no effect and ±100 for the full control effect; nearly all actives have a fitted effect of over 65% in size
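HEPG2 CAGA-GFP, 1000 cells/well; 2 h settle, 37 C; cpd via pin tool; TGF-b 500 pg/mL final; 18 h, 37 C; GFP imaging ex488/em500-530; %Activity normalised to -TGF-b and +DMSO controls; CRC fit, curve class.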
HT1080 IDH1KD tx = toxicity to HT-1080 IDH1 knockdown cells (counter line). Potency, µM (doses to about 46.1 µM), inactives show at the highest dose activity, negative = toxicity, usual class: cytotoxic. AID 686971. 360,000 tested, 2% active. HT-1080 IDH1 knockdown viability, ATP luminescence, 48 h;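 note: 0% = DMSO wells and -100% = cell-free medium wells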
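HT-1080-IDH1KD cells (IDH1 knocked down), 750/well in RPMI with 5% FBS, treated with compound 48 h at 37 degrees C. Viability by CellTiter-Glo luminescence, normalised to DMSO and no-cell wells; concentration-response curves classed.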
KB-V1 cytotox = kills drug-selected multidrug resistant KB-V1 cells | KB-V1 MDR cells viability, CellTiter-Glo, 72 h | Potency, µM (series often up to 46.1 µM), most hits filed as cytotoxic | 400,000 tested, 3.4% active; note: % is set by controls: 0 for no effect and ±100 for the full control effect; nearly all actives have a fitted effect of over 60% in size
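In this primary screen, KB-V1 cells overexpressing P-gp are incubated with library compounds (lowest to highest concentration) for 72 h at 37 degrees C before a luminescent ATP viability read.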
The depositor's hits bear a star; i = inactive; ? = inconclusive; nt = no result given; ! = repeats disagree. Compounds with a hit are over-represented: about 6.6% of the library has one in this group of screens. Calls come from the whole dose curve; as a rule, active = well fitted curve in the direction sought with a large enough effect; inconclusive = small, poorly fitted or top-dose-only effect, or another doubt; inactive = no such curve, though single readings can be large; an effect the other way counts as inactive or inconclusive. Potency is the fitted concentration of half-maximal effect.

SMILES	KB-3-1 cytotox	HepG2 tox	HT1080-NT tox	TGFb inhibitor	HT1080 IDH1KD tx	KB-V1 cytotox
COc1ccc(CNC(=O)c2ccc3c(c2)N(Cc2c(F)cccc2Cl)C(=O)CS3)cc1	i	-9%	nt	0%	nt	i
Cc1cccc(-n2ncc(C(=O)NCc3ccco3)c2C2CCN(C(=O)OC(C)(C)C)CC2)c1	i	-22%	nt	?	nt	i
Cc1ccc(OCCCCN2CCCCC2)c(C)c1	i	2%	-2%	-5%	0%	i
O=C(Nc1ccc(F)cc1F)C1CCN(S(=O)(=O)c2ccc3[nH]c(=O)ccc3c2)CC1	i	-4%	nt	19%	nt	i
Nc1c(C(=O)Nc2ccc(Cl)c(C(F)(F)F)c2)sc2nc(-c3ccncc3)ccc12	nt	-21%	nt	?	nt	nt
COc1ccc2c(C)cc(SCC(=O)Nc3ncc(Cl)cc3Cl)nc2c1	i	-4%	1%	?	-4%	18µM*
O=C(Nc1ccccc1)N1CCSc2cc(Cl)ccc21	i	9%	6%	-17%	-2%	i
CC1=CC(C)(C)N(S(=O)(=O)c2ccc(F)cc2)c2ccc(C)cc21	23µM*	-42%	7.1µM*	-23%	?	7.3µM*
CC(CC(=O)NC(C)c1ccc2c(c1)OCCO2)c1ccccc1 (centres undefined)	i	1%	7%	-12%	-2%	26µM*
Cc1ccc(-n2nc(CO)c(C(=O)NCCc3ccccc3)n2)cc1C	nt	-11%	nt	-17%	nt	nt
COc1cccc2cc(C(=O)N3CCc4ccccc4C3)c(=O)oc12	i	-3%	15%	0%	8%	i
COc1ccc(Nc2cc(C(=O)NCCCN3CCN(c4ccccc4F)CC3)c3ccccc3n2)c(OC)c1	nt	-44%	nt	11µM*	nt	nt
Nn1cnnc1N/N=C/c1ccc(Cl)c([N+](=O)[O-])c1	i	11µM*	?	?	21µM*	?
CCn1c(=N)n(CC(=O)c2ccc(OC)c(OC)c2)c2ccccc21	i	-33%	2%	2%	?	13µM*
CCc1ccc(-c2nc(CN3CCC(C(=O)NCc4ccco4)CC3)c(C)o2)cc1	?	-7%	-2%	?	2%	9.2µM*
Cc1[nH]n(-c2ccccc2)c(=O)c1/C=N/NC(=O)c1cccc(F)c1	?	16µM*	10µM*	?	7.3µM*	?
CCOc1cc(S(=O)(=O)NC2CCCC2)ccc1Cl	i	-3%	-15%	?	-11%	i
CCc1cc(C(=O)OC)c(NC(=O)c2ccoc2C)s1	i	3%	19%	-5%	19%	i
C(=C\c1ccco1)/c1ccc2ccccc2n1	i	i	?	?	10µM*	i
CCNC(=S)NNc1ccccc1	i	10%	8.2µM*	-7%	6.5µM*	i
NC(=S)NN=C(c1ccccc1)c1ccccc1	i	-21%	-17%	?	-12%	i
Cc1cc2nc(-c3cccc(NC(=O)C(C)C)c3C)oc2cc1C	i	1%	nt	25%	nt	i
Cc1nc2nc(NCc3ccc(Br)cc3)[nH]n2c(=O)c1Cc1ccccc1	i	-14%	nt	-1%	nt	i
